In PubChem BioAssay (NCATS):
Records with an inconclusive call do not appear. Calls of active or inactive are those of the source. Calls come from the whole dose curve; as a rule, active = well fitted cell-killing curve with a large enough effect; inconclusive = small, poorly fitted or top-dose-only effect, or effect the other way; inactive = flat fitted curve, though single readings scatter.

Key:
Assay in all cases: Primary qHTS to identify gynecologic anti-cancer compounds using libraries of approved drugs and bioactive compounds (AID 1345084); note: nearly all actives have a fitted effect of over 55% in size
C33A = conditions: Gynecologic cancer cell panel viability, ATPlite luminescence, 48 h; series mostly up to 57.5 µM
In short: (§1)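 Luminescence from the ATPlite ATP-monitoring reagent indicates viable cell number; lower signal means cytotoxicity. Cells received compound 16 h after seeding and were exposed for 48 h across five concentrations.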

CAOV3 = conditions: Gynecologic cancer cell panel viability, ATPlite luminescence, 48 h; series mostly up to 57.5 µM
In short: as §1

CASKI = conditions: Gynecologic cancer cell panel viability, ATPlite luminescence, 48 h; series mostly up to 57.5 µM
In short: as §1

Es-2 = conditions: Gynecologic cancer cell panel viability, ATPlite luminescence, 48 h; series mostly up to 57.5 µM
In short: as §1

HeLa = conditions: Gynecologic cancer cell panel viability, ATPlite luminescence, 48 h; series mostly up to 57.5 µM
In short: as §1

Hek293T = conditions: Gynecologic cancer cell panel viability, ATPlite luminescence, 48 h, control line for the selectivity index; series mostly up to 57.5 µM
In short: as §1

JEG-3 = conditions: Gynecologic cancer cell panel viability, ATPlite luminescence, 48 h; series mostly up to 57.5 µM
In short: as §1

OV90 = conditions: Gynecologic cancer cell panel viability, ATPlite luminescence, 48 h; series mostly up to 57.5 µM
In short: as §1

PA-1 = conditions: Gynecologic cancer cell panel viability, ATPlite luminescence, 48 h; series mostly up to 57.5 µM
In short: as §1

SKOV3 = conditions: Gynecologic cancer cell panel viability, ATPlite luminescence, 48 h; series mostly up to 57.5 µM
In short: as §1

Tov-21-G = conditions: Gynecologic cancer cell panel viability, ATPlite luminescence, 48 h; series mostly up to 57.5 µM
In short: as §1

Tov112D = conditions: Gynecologic cancer cell panel viability, ATPlite luminescence, 48 h; series mostly up to 57.5 µM
In short: as §1
% is set by controls: 0 for no effect and ±100 for the full control effect.

C[C@@H]1C[C@@H]([C@@H](O)C(C)(C)O)O[C@H]2C[C@@]3(C)C(=C12)C[C@H](O)[C@H]1[C@@]2(C)CCC(=O)C(C)(C)C2CC[C@@]13C (stereo partly specified)
inactive: Potency (C33A) | Potency (CAOV3) | Potency (CASKI) | Potency (Es-2) | Potency (HeLa) | Potency (Hek293T) | Potency (JEG-3) | Potency (OV90) | Potency (PA-1) | Potency (SKOV3) | Potency (Tov-21-G) | Potency (Tov112D)

C=C(C)C1CCC2(C(=O)O[C@@H]3O[C@H](CO[C@@H]4O[C@H](CO)[C@@H](O)[C@H](O)[C@H]4O)[C@@H](O)[C@H](O[C@@H]4O[C@@H](C)[C@H](O)[C@@H](O)[C@H]4O)[C@H]3O)CCC3(C(=O)O)C(CCC4C5(C)CCC(O)C(C)(C)C5CCC43C)C12 (stereo partly specified)
inactive: activity change, negative = cytotoxicity (C33A) -9.37% [at 11.6 µM] | activity change, negative = cytotoxicity (CAOV3) -3.74% [at 11.6 µM] | activity change, negative = cytotoxicity (CASKI) 13.9% [at 11.6 µM] | activity change, negative = cytotoxicity (Es-2) 1.26% [at 11.6 µM] | activity change, negative = cytotoxicity (HeLa) -0.105% [at 11.6 µM] | activity change, negative = cytotoxicity (Hek293T) -3.68% [at 11.6 µM] | activity change, negative = cytotoxicity (JEG-3) 18.7% [at 11.6 µM] | activity change, negative = cytotoxicity (OV90) 15.5% [at 11.6 µM] | activity change, negative = cytotoxicity (PA-1) -1.76% [at 11.6 µM] | activity change, negative = cytotoxicity (SKOV3) -5.29% [at 11.6 µM] | activity change, negative = cytotoxicity (Tov-21-G) 9.18% [at 11.6 µM] | activity change, negative = cytotoxicity (Tov112D) 11.4% [at 11.6 µM]

C[C@@H]1C(=O)O[C@H]2[C@@H](O)C34[C@H]5C[C@@H](C(C)(C)C)C36[C@@H](OC(=O)[C@@H]6O)O[C@@]4(C(=O)O5)[C@@]12O (stereo partly specified)
inactive: Potency (C33A) | Potency (CAOV3) | Potency (CASKI) | Potency (Es-2) | Potency (HeLa) | Potency (Hek293T) | Potency (JEG-3) | Potency (OV90) | Potency (PA-1) | Potency (SKOV3) | Potency (Tov-21-G) | Potency (Tov112D)

OC[C@H]1O[C@@H](OC(CCCCc2ccc(O)cc2)CCc2ccc(O)cc2)[C@H](O)[C@@H](O)[C@@H]1O (stereo partly specified)
inactive: Potency (C33A) | Potency (CAOV3) | Potency (CASKI) | Potency (Es-2) | Potency (HeLa) | Potency (Hek293T) | Potency (JEG-3) | Potency (OV90) | Potency (PA-1) | Potency (SKOV3) | Potency (Tov-21-G) | Potency (Tov112D)

C=C(C)C1CC[C@]2(C(=O)O)CC[C@]3(C(=O)O)[C@H](CCC4[C@@]5(C)CC[C@H](O)C(C)(C)C5CC[C@]43C)C12 (stereo partly specified)
inactive: Potency (C33A) | Potency (CAOV3) | Potency (CASKI) | Potency (Es-2) | Potency (HeLa) | Potency (Hek293T) | Potency (JEG-3) | Potency (OV90) | Potency (PA-1) | Potency (SKOV3) | Potency (Tov-21-G) | Potency (Tov112D)

CC1CCN(C(=O)CC#N)CC1N(C)c1ncnc2[nH]ccc12 (stereo unspecified)
inactive: Potency (C33A) | Potency (CAOV3) | Potency (CASKI) | Potency (Es-2) | Potency (HeLa) | Potency (Hek293T) | Potency (JEG-3) | Potency (OV90) | Potency (PA-1) | Potency (SKOV3) | Potency (Tov-21-G) | Potency (Tov112D)

COc1ccc2nc(S(=O)(=O)Cc3ncc(C)c(OC)c3C)[nH]c2c1
inactive: Potency (C33A) | Potency (CAOV3) | Potency (CASKI) | Potency (Es-2) | Potency (HeLa) | Potency (Hek293T) | Potency (JEG-3) | Potency (OV90) | Potency (PA-1) | Potency (SKOV3) | Potency (Tov-21-G) | Potency (Tov112D)

C=C1C[C@@]23CCC4[C@@](C)(CCC[C@@]4(C)C(=O)OC)C2CC[C@@H]1C3 (stereo partly specified)
inactive: Potency (C33A) | Potency (CAOV3) | Potency (CASKI) | Potency (Es-2) | Potency (HeLa) | Potency (Hek293T) | Potency (JEG-3) | Potency (OV90) | Potency (PA-1) | Potency (SKOV3) | Potency (Tov-21-G) | Potency (Tov112D)

CC1CCC2(C(=O)O)CCC3(C)C(=CCC4C5(C)CCC(OC(=O)/C=C/c6ccccc6)C(C)(C)C5CCC43C)C2C1C (stereo unspecified)
inactive: Potency (C33A) | Potency (CAOV3) | Potency (CASKI) | Potency (Es-2) | Potency (HeLa) | Potency (Hek293T) | Potency (JEG-3) | Potency (OV90) | Potency (PA-1) | Potency (SKOV3) | Potency (Tov-21-G) | Potency (Tov112D)

CC1OC2OC(=O)C3(C)CC4=C(CO)C5=C(CC(=O)C4(C)C(C1=O)C23)C(C)(C)OC(=O)C5 (stereo unspecified)
inactive: Potency (C33A) | Potency (CAOV3) | Potency (CASKI) | Potency (Es-2) | Potency (HeLa) | Potency (Hek293T) | Potency (JEG-3) | Potency (OV90) | Potency (PA-1) | Potency (SKOV3) | Potency (Tov-21-G) | Potency (Tov112D)

CC(=O)O[C@H]1CC[C@@]2(C)C(CC[C@@H](C)[C@]23Cc2c(O)cc4c(c2O3)CN([C@@H](CCC(=O)O)C(=O)O)C4=O)C1(C)C (stereo partly specified)
inactive: Potency (C33A) | Potency (CAOV3) | Potency (CASKI) | Potency (Es-2) | Potency (HeLa) | Potency (Hek293T) | Potency (JEG-3) | Potency (OV90) | Potency (PA-1) | Potency (SKOV3) | Potency (Tov-21-G) | Potency (Tov112D)

CC1(c2nc3c(C(N)=O)cccc3[nH]2)CCCN1 (stereo unspecified)
inactive: Potency (C33A) | Potency (CAOV3) | Potency (CASKI) | Potency (Es-2) | Potency (HeLa) | Potency (Hek293T) | Potency (JEG-3) | Potency (OV90) | Potency (PA-1) | Potency (SKOV3) | Potency (Tov-21-G) | Potency (Tov112D)

COc1ccc(-c2nc(-c3ccc(-c4cccc(Cl)c4)o3)[nH]c2-c2ccc(OC)cc2)cc1
inactive: Potency (C33A) | Potency (CAOV3) | Potency (CASKI) | Potency (Es-2) | Potency (HeLa) | Potency (Hek293T) | Potency (JEG-3) | Potency (OV90) | Potency (PA-1) | Potency (SKOV3) | Potency (Tov-21-G) | Potency (Tov112D)
